Source: PubChem (National Center for Advancing Translational Sciences (NCATS))
RGS12 GoLoco inh: qHTS Assay for Inhibitors of RGS12 GoLoco Motif Activity (Red Fluorophore) | Potency, µM (series often up to 61.6 µM), for inactives: at the top dose activity, negative = inhibition, actives largely listed as inhibitors | Gai1:RGS12 GoLoco peptide FP, rhodamine, 10 min | Guanine nucleotide-binding protein G(i) subunit alpha-1 (Homo sapiens), P63096 | AID 880, 2007 | actives 0.44% (n = 230,000); active = well fitted inhibition curve with a large enough effect, not every such curve was filed as active; inactive = no such curve, though single readings can be large or run the other way; note: nearly all actives have a fitted effect of over 30% in size
APE1 inh: qHTS Assay for Inhibitors of the Human Apurinic/apyrimidinic Endonuclease 1 (APE1). DNA repair nuclease/redox regulator APEX1 (Homo sapiens), P27695. recombinant APE1, TAMRA/BHQ-2 abasic DNA cleavage fluorescence. Potency, µM (titrated, usually from 65.8 µM), for inactives: top-dose activity change, negative = inhibition, hits mostly inhibitors. actives 0.35% (n = 350,000);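 note: plate controls were vehicle for no effect and reference inhibitor for full effect; nearly all actives have a fitted effect of over 55% in size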
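Incision of a quenched TAMRA/BHQ-2 THF abasic-site duplex (50 nM) by 0.75 nM APE1, after 15 min compound preincubation, measured as fluorescence increase over three 60 s reads. Values normalized to buffer, DMSO and NSC13755 control wells.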
TRb-SRC2 inh: qHTS for Inhibitors of the Interaction of Thyroid Hormone Receptor and Steroid Receptor Coregulator 2; Potency, µM (doses to about 106 µM), for inactives: top-dose activity change, negative = inhibition, actives largely listed as inhibitors; AID 1469, 2008; TRbeta-SRC2 peptide binding, fluorescence polarization; receptor liganded with 1 µM T3; actives 0.065% (n = 280,000);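 note: plate controls were bound peptide for no effect and peptide without receptor for full effect; nearly all actives have a fitted effect of over 50% in size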
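Human TRb LBD (0.6 uM) plus Texas Red-labeled SRC2 peptide (20 nM), 1uM T3, 5% DMSO, 5 hr at ambient temperature. Decreased polarization (555/632 nm) flags inhibition; data normalized to free and bound peptide controls.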
TexasRed fluor: Total Fluorescence Counterscreen for Inhibitors of the Interaction of Thyroid Hormone Receptor and Steroid Receptor Coregulator 2. TRb/SRC2 Texas Red total fluorescence interference. Potency, µM (top dose mostly 106 µM), inactives show top-dose fluorescence change, negative = quenching. actives 0.29% (n = 280,000); active = well fitted curve in either direction with a large enough effect; inconclusive = small, poorly fitted or top-dose-only effect
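Human TRb ligand-binding domain at 0.6 uM with 20 nM Texas Red SRC2 peptide in Tris buffer containing 1 uM T3 and 5% DMSO, incubated with compound 5 h at ambient temperature. Total fluorescence (555/632 nm) calculated as parallel + 2 × perpendicular.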
RECQ1 helicase: qHTS Assay for Inhibitors of RecQ-Like Dna Helicase 1 (RECQ1); Potency, µM (series often up to 57.3 µM), for inactives: top-dose activity, negative = inhibition, hits mostly inhibitors; AID 2549, 2010; RECQ1 DNA unwinding, red fluorescence kinetic read; actives 0.54% (n = 240,000); ATP-dependent DNA helicase Q1 (Homo sapiens), P46063;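 note: plate controls were vehicle for no effect and no enzyme for full effect; nearly all actives have a fitted effect of over 30% in size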
Target sequence (P46063 whole entry, looked up): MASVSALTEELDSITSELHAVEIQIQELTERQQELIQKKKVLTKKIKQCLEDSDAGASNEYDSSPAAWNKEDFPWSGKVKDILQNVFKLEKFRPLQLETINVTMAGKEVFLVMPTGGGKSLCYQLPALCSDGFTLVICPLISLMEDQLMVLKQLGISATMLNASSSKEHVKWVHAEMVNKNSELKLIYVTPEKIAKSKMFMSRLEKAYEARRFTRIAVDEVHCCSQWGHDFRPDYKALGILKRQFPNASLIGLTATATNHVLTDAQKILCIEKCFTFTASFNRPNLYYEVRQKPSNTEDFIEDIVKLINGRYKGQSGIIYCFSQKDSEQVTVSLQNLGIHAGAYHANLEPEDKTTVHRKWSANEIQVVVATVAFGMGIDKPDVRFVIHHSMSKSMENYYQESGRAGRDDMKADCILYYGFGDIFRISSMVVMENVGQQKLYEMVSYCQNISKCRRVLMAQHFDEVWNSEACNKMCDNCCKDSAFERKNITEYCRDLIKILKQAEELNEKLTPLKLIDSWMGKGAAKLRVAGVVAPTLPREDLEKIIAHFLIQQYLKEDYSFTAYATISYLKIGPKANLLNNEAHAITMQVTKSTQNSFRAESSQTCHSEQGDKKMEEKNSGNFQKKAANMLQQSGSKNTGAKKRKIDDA
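RECQ1T1 50 nM; forked duplex (20 bp + 30-nt ss tails) 200 nM, ATP 2 mM final; pH 8.0, 2 mM MgCl2, 2.5 ug/ml poly(dI-dC); 15 min compound preincubation; discontinuous kinetic read over 2 h at RT.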
BLM inh: qHTS Assay for Inhibitors of Bloom's syndrome helicase (BLM); recombinant BLM DNA unwinding, fluorescence dequenching; Potency, µM (highest dose often 56.1 µM), without a hit: at the highest dose activity change, negative = inhibition, usual class: inhibitors; actives 0.2% (n = 350,000); AID 2528, 2010;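 note: plate controls were vehicle for no effect and no enzyme for full effect; nearly all actives have a fitted effect of over 35% in size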
* marks the source's active call; other numbers are inactive results; i = inactive; u = inconclusive; x = not tested or not shown; ! = a repeat was not active; [ ] = dose if it differs, or a comment. An excerpt weighted towards active compounds, which were near 0.9% of everything screened. Unless noted, calls come from the whole dose curve; as a rule, active = well fitted curve in the direction sought with a large enough effect; inconclusive = small, poorly fitted or top-dose-only effect, or another doubt; inactive = no such curve, though single readings can be large; an effect the other way counts as inactive or inconclusive. Unless noted, % is set by controls: 0 for no effect and ±100 for the full control effect; potency is the fitted concentration of half-maximal effect.

SMILES	RGS12 GoLoco inh	APE1 inh	TRb-SRC2 inh	TexasRed fluor	RECQ1 helicase	BLM inh
CC(=O)Nc1ccc(NC(=O)C(C)OC(=O)/C(C#N)=C/c2ccc(N(C)C)cc2)cc1 (stereo unspecified)	x	-27%	x	x	x	x
Cc1c(C(=O)O)sc2nc(/C=C/c3cccc(F)c3)[nH]c(=O)c12	x	u	x	x	x	-7%
CC1(C)C2CCC(C2)C1(C)N=C1OC(CCl)CS1 (stereo unspecified)	-12%	-3%	9%	0%	1%	4.5µM*
CCCCCCCCCCCCCCCCCC#N	x	x	-2%[201 µM]	4%[201 µM]	x	x
CSC(=[SH+])N=N/C(=C1/C=CC=CN1)c1ccccn1.[Cu][Br]	-13%[14.2 µM]	x	x	x	x	x
COC(=O)CCSCCC(=O)OC	x	x	-2%[201 µM]	3%[201 µM]	x	x
COc1ccc(OC)c(CCNC(=O)Cn2nc(C)n3c(cc4sccc43)c2=O)c1	x	x	-6%	-11%	x	0%
COc1ccc(-c2nc3ccc(C(=O)NCC(OC)OC)cc3nc2-c2ccc(OC)cc2)cc1	-8%	13%	-3%	-3%	22µM*	-12%
O=C1C(SCCO)=C(SCCO)C(=O)c2ccccc21	3.5µM*!	u	u	14µM*![quencher]	u	8.9µM*
CC(C)(C)c1ccc(O)c(C(C)(C)C)c1	x	x	-1%[201 µM]	-2%[201 µM]	x	x
COC(=O)C1CCN(C(=O)COC(=O)CNS(=O)(=O)c2ccc(SC)c([N+](=O)[O-])c2)CC1	x	12µM*	x	x	x	x
Nc1ccccc1N=Nc1c(S(=O)(=O)O)cc2cc(S(=O)(=O)O)cc(O)c2c1O	0%[14.2 µM]	x	x	x	x	x
C=C(CCC12O[C@H](C(=O)O)[C@@](O)(C(=O)O)[C@](C(=O)O)(O1)[C@H](OC(=O)/C=C/[C@@H](C)C[C@@H](C)CC)[C@H]2O)[C@@H](OC(C)=O)[C@H](C)Cc1ccccc1	-2%	-6%	-3%	1%	i	22µM*
Cc1ccc(C(=O)Nc2cccc(C(F)(F)F)c2)cc1Nc1cncnc1	x	29%	x	x	x	-6%
C/C(=C\C(=O)c1cccnc1)Nc1ccc(O)cc1	-2%	-3%	14µM*	21%	-14%	-13%
N#CC1(C#N)C(c2ccccc2)OC23CCCCC2C1(C#N)C(=N)O3 (stereo unspecified)	-126%	-2%	45µM*	u	13µM*	-5%
O=S1(=O)C2CC3OC2(CC3c2ccc(F)cc2)CN1Cc1ccc(Cl)cc1 (stereo unspecified)	x	-7%	6%	0%	5%	-14%
N#Cc1c(-c2cccs2)nc(SCc2ccc(Cl)cc2)[nH]c1=O	10%	-15%	4%	-2%	20%	28µM*
Cc1ccc(NC2=C/C(=N/S(=O)(=O)c3cccs3)c3ccccc3C2=O)cc1	7%	-4%	-3%	0%	i	-10%
Cc1ccc(NC(=O)CCn2c(=O)c3cccn3c3ccccc32)cc1Cl	x	x	10%	3%	x	-6%
O=C(O)C(S)[C@@H](S)C(=O)O (stereo partly specified)	2%	14µM*	4%	-13%	i	4%
Nc1ccc(C(=O)O)c(O)c1 (tested in a mixture with another compound)	28µM*	0%	7%	-6%	-3%	-4%
COc1ccc(OC)c2sc(N(Cc3cccnc3)C(=O)c3ccc(C(C)=O)cc3)nc12	x	x	-2%	-3%	x	-8%
CCn1c(CN2CCCCC2)nc2cc(NC(=O)COc3ccccc3C(C)(C)C)ccc21	x	x	-21%	282µM*[quencher]	x	-16%
O=C(Cn1nnc2ccccc2c1=O)N[C@@H](Cc1ccccc1)C(=O)O	-1%	3%	1%	0%	1%	-1%
SMILES	RGS12 GoLoco inh	APE1 inh	TRb-SRC2 inh	TexasRed fluor	RECQ1 helicase	BLM inh
Cc1sc(C2C(C#N)=C(N)N(c3ccc(Cl)cc3)C3=C2C(=O)CCC3)cc1CN1CCOCC1 (stereo unspecified)	x	x	-1%	-2%	x	-6%
Oc1cccc(O)c1O	-30%	1.3µM*	7%	-5%	6.3µM*	-10%
CC(=O)c1ccc(NC(=O)Cn2c3ncccc3c(=O)n2-c2ccc(C)cc2)cc1	x	x	u	89µM*[quencher]	x	-3%
Oc1ccc(N=Nc2c(O)ccc3ccccc23)cc1	181%	-12%	10%	-1%	35µM*	-22%
CCn1c(C)cc(/C=C2\NC(=O)N(CC(=O)Nc3cccc(C)c3)C2=O)c1C	21%	-12%	10%	6%	-23%	-6%
COc1ccc(-c2ccc(/C=N/NC(=O)c3cccnc3)o2)c([N+](=O)[O-])c1	33%	u	-2%	-2%	4µM*	-14%
O=C(O)c1ccc(CSc2nnc(-c3cccc([S+](=O)([O-])NC4CCCC4)c3)n2-c2ccccc2)cc1	x	32%	x	x	x	x
O=C1/C(=C\c2ccco2)SC(=S)N1c1ccccc1	70%	22µM*	10%	u	8%	-1%
CC1(C)S[C@@H]2[C@H](NC(=O)[C@H](C(=O)O)c3ccsc3)C(=O)N2[C@H]1C(=O)O	25µM*!	5%	2%	-1%	-1%	-2%
COC(=O)c1cc2sc(C)cc2n1Cc1nc(-c2cccc(Br)c2)oc1C	x	x	0%	2%	x	-3%
COc1ccc(NC(=O)CSc2nc(NS(=O)(=O)c3ccccc3)cc(=O)[nH]2)cc1	5%	u	18%	-5%	14µM*	u
CC(C)c1ccc(OCC(=O)Nc2cc(-c3ccccc3)no2)cc1	x	x	7%	7%	x	-1%
CO[C@H]1COC(=O)[C@@H](CCSC)NC(=O)C/C=C\[C@@H](C)[C@H](OC)COC(=O)[C@@H](OCc2ccccc2)/C=C\[C@@H]1C	x	7%[12.4 µM]	8%[11.2 µM]	2%[11.2 µM]	i[11.5 µM]	1%[12.4 µM]
Cc1ccc(N(Cc2ccccc2)Cc2ccccc2)cc1	-1%[14.2 µM]	x	x	x	x	x
NC(=S)n1[nH]c(-c2ccc([N+](=O)[O-])cc2)c(N=Nc2cccc([N+](=O)[O-])c2)c1=O	5%	u	3%	-14%	-2%	18µM*
O=C(CSc1nnc(CNC(=O)c2c(F)cccc2F)o1)NCc1ccco1	x	11µM*	x	x	x	-11%
CNC(=O)COc1ccc(Nc2nnc(-c3ccc(C)c(S(=O)(=O)NC(C)(C)C)c3)c3ccccc23)cc1	x	x	-8%	0.2µM*[quencher]	x	-11%
